Screening results from PubChem BioAssay.
IL1B secr inh = blocks inflammasome-driven IL-1 beta release | THP-1 LPS/ATP IL-1B secretion, AlphaLISA, 16 h; active compounds read low | activity change, % at 57.5 µM | 360,000 compounds, 4.7% hits | AID 743279; in the data active means activity change below about -50%; inconclusive means mostly about -30% to -49%; further: on the % scale 0 is the no-effect control and ±100 the full control effect
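THP-1 cells pretreated 1 hr with compounds (up to 57.5 uM final), then stimulated with LPS (250 ng/mL final) plus ATP (1.25 mM final); secreted IL-1B measured by AlphaLISA after 16 hr, decreased signal indicating inhibition.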
USP1 inh = USP1/UAF1 (human) deubiquitinase inhibition | Potency, µM (titrated, usually from 57.1 µM), for inactives: at the highest dose activity change, negative = inhibition, usual class: inhibitors | 390,000 compounds, 0.23% hits | recombinant USP1/UAF1, Ub-Rhodamine cleavage fluorescence | AID 743255; further: potency means the concentration at half of the fitted maximal effect; on the % scale 0 is the no-effect control and ±100 the full control effect; nearly all actives have a fitted effect of over 60% in size
Target sequence (O94782 whole entry, looked up): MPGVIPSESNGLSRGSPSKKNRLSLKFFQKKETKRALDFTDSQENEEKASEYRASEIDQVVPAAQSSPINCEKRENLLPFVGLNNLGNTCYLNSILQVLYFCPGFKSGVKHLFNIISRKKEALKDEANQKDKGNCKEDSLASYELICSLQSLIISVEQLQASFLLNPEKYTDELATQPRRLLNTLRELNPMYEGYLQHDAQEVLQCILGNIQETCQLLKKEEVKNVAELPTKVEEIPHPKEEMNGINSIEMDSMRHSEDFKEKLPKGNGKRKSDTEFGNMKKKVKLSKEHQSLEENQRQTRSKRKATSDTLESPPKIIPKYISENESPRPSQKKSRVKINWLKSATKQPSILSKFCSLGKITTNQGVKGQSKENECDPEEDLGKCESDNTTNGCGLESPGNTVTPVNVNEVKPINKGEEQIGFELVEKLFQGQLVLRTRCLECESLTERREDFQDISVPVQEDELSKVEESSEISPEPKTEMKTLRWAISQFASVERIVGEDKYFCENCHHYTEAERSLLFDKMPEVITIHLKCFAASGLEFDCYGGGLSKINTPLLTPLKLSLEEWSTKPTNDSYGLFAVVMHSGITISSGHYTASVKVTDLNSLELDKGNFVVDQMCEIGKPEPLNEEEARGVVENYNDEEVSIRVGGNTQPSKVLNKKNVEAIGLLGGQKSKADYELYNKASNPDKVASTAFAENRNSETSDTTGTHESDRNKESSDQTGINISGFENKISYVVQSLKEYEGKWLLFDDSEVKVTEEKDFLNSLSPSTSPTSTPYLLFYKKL
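High-throughput fluorogenic screen: 1nM USP1/UAF1 complex, Ub-Rho substrate 150nM final, 50mM HEPES pH 7.8 with 0.5mM EDTA, 0.1 mg/ml BSA, 1mM TCEP and 0.01% Tween-20.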
ATXN2 expr inh = reduces ATXN2 reporter expression in HEK-293 cells. AID 1745845. HEK-293 ATXN2-luciferase reporter, luminescence, 24 h. Potency, µM (top dose mostly 57 µM), for the others: at the highest dose activity change, negative = inhibition, most hits filed as inhibitors. 360,000 compounds, 0.72% hits; further: potency means the concentration at half of the fitted maximal effect; on the % scale 0 is the no-effect control and ±100 the full control effect; nearly all actives have a fitted effect of over 55% in size
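qHTS (up to 57 uM final) was run with 24 h compound exposure of reporter cells at 37 °C. Each well was multiplexed: SteadyGlo luminescence measured ATXN2-luciferase expression after a fluorogenic Gly-Phe-AFC viability readout (25 uM final).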
ATXN viability = viability counter-screen for ATXN expression inhibitors; 400,000 compounds, 0.49% hits; AID 651635; S2 cells (HEK-293 line with an ATXN2-luciferase reporter) viability, CellTiter-Fluor protease fluorescence, 24 h; Potency, µM (doses to about 56.7 µM), most hits filed as cytotoxic; further: potency means the concentration at half of the fitted maximal effect; nearly all actives have a fitted effect of over 40% in size
USP2a inh = inhibitors of human ubiquitin-specific protease USP2a. O75604. USP2 core, Ub-CHOP2 coupled fluorogenic reporter, 485/531. Potency, µM (highest dose often 38.3 µM), without a hit: at the highest dose activity change, negative = inhibition, actives largely listed as inhibitors. 330,000 compounds, 0.01% hits. AID 463254;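 further: potency means the concentration at half of the fitted maximal effect; plate controls were DMSO wells for no effect and full inhibition by NEM control for full effect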
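Deubiquitinase activity read as fluorescence (485/531 nm) after Ub-CHOP2 cleavage activates the enterokinase reporter on its substrate; USP2 core 10nM, Ub-CHOP2 and substrate 25nM each, 30min compound preincubation then 60min RT; data normalized to NEM, curves fitted.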
An asterisk follows results filed as active; i = inactive; ? = inconclusive; · = not tested or not shown. A selection: hits, their analogues and other compounds. The true share with any hit is near 4.8%. Unless noted, the call rests on the fitted dose curve; in most records, active means well fitted curve in the direction sought with a large enough effect; inconclusive means small, poorly fitted or top-dose-only effect, or another doubt; inactive means no such curve, though single readings can be large; an effect the other way counts as inactive or inconclusive.

SMILES	IL1B secr inh	USP1 inh	ATXN2 expr inh	ATXN viability	USP2a inh
O=C1CCC/C1=c1\s/c(=C\c2cccnc2)c(=O)n1-c1ccccc1	-75*	-13%	-12%	i	-1%
Cc1ccccc1CN1CCc2nnc(C(C)NC(=O)C3CCN(C)CC3)n2CC1 (stereo not drawn)	·	·	·	i	·
COc1ccc(C(=O)NNC(=S)NC(=O)C(C)(C)C)cc1	-102*	-3%	?	?	1%
Cc1ccc(/C=C2\CC(C)CC3=C2NC(=S)NC3c2ccc(C)cc2)cc1 (stereo not drawn)	-29	-23%	29%	i	-7%
O=C(NCCCN1CCOCC1)c1ccc(-n2nc(C(F)(F)F)cc2-c2cccs2)cc1	-87*	-8%	?	i	-4%
Cc1ccc(C(=O)C(C(=O)/C=C/c2ccccc2)=C2SCCCS2)cc1	-111*	-30%	13µM*	·	-9%
Cc1ccc(/C=C/C(=O)NCCc2c[nH]c3ccccc23)o1	-15	-16%	-3%	i	0%
NC1=NC(=Nc2ccc(S(N)(=O)=O)cc2)c2ccccc21	-27	-2%	-8%	i	-1%
CC1CCN(Cc2c(C(=O)N/N=C/c3cc(Cl)ccc3O)nnn2-c2nonc2N)CC1	103	-15%	2.2µM*	i	3%
COc1cccc(NC(=O)Nc2ccc3nc(C)c(C)nc3c2)c1	-17	-22%	14%	i	2%
CCc1ccc(N(C(=O)c2snc(C(N)=O)c2N)C(C(=O)NC2CCCC2)c2ccco2)cc1 (stereo not drawn)	-64*	-13%	-29%	i	2%
N#Cc1c(N)c(C#N)c(-c2ccc3c(c2)OCO3)c2c1CCCC2	21	-17%	-7%	i	0%
CC(C)(C)NC(=O)C(c1ccc(F)cc1)N(C(=O)CCC(=O)Nc1ccccn1)C1CCCC1 (stereo not drawn)	-14	-12%	2%	i	2%
CCC(CC)C(=O)c1c[nH]c(C(=O)NCc2ccccn2)c1	-59*	-15%	?	i	5%
Cc1ccc(NC(=O)C(=Cc2ccc(C(=O)O)cc2)C(=O)Nc2ccc(C)cc2C)c(C)c1	-100*	-29%	·	?	5%
C[C@H](C[C@H](O)[C@H]1OC1(C)C)C1=C2C[C@H](O)C3[C@@]4(C)CCC(=O)C(C)(C)C4CC[C@]3(C)[C@@]2(C)CC1 (stereo partly drawn)	-7	-19%	?	25µM*	-7%
COc1cc(Cl)c(C)cc1NC(=O)Cn1c2ncccc2c(=O)n1-c1ccccc1	·	-24%	·	·	·
CC1=C(C(=O)OC2CCCCC2)C(c2ccc(O)cc2)NC(=O)N1 (stereo not drawn)	-6	-13%	·	i	-2%
O=C(C1CCCN(S(=O)(=O)c2cccc3nsnc23)C1)N1CC=C(c2ccccc2)CC1 (stereo not drawn)	-55*	-21%	?	?	1%
CC(C)c1ccc(S(=O)(=O)/N=C2\C=C(NS(=O)(=O)c3ccccc3)C(=O)c3ccccc32)cc1	22	?	-5%	?	-29%
Cc1ccc2oc3c(c(=O)c2c1)C(c1ccc(OCC(N)=O)cc1)N(Cc1ccc2c(c1)OCO2)C3=O (stereo not drawn)	·	-9%	0%	i	·
O=[N+]([O-])c1cc2cccnc2c2ncccc12	90	4%	·	?	-1%
COc1cc(OC)c2nc(-c3cc4c(c(OC)c3)OCCN(C(=O)CC3NC(=O)c5ccccc53)C4)cc(C)c2c1 (stereo not drawn)	·	·	·	i	·
O=C(Nc1ccc(-c2csc(Nc3ccccc3)n2)cc1)c1cc([N+](=O)[O-])cc(C(F)(F)F)c1	88	?	?	13µM*	9%
OC[C@@H]1CN(Cc2ccc(-c3ccccc3)cc2)C[C@H](n2cnc3c(NCc4ccncc4)ncnc32)O1	-10	·	0%	?	·
SMILES	IL1B secr inh	USP1 inh	ATXN2 expr inh	ATXN viability	USP2a inh
COc1ccc(CCN(C)C(=O)CSc2ncnc3sccc23)cc1OC	19	-26%	1%	i	0%
O=C(CCNC(=O)C1CCN(S(=O)(=O)c2ccccc2)CC1)Nc1ccccc1	?	-20%	-2%	i	1%
COc1ccccc1-c1cc(C(F)(F)F)nc(S(=O)(=O)CCCC(=O)N2CCCCC2C)n1 (stereo not drawn)	-97*	-6%	?	·	2%
CC(C)(C)OC(=O)N1CCC(c2cc(-c3cccs3)n[nH]2)CC1	-76*	-14%	1%	i	1%
COc1ccc(S(=O)(=O)Nc2cccc(C(C)=O)c2)cc1Br	-71*	?	-17%	i	-4%
Cc1cc(O)c(C(C)C)cc1N=Cc1ccc([N+](=O)[O-])cc1	0	?	?	i	·
Cc1nc([N+](=O)[O-])c(Sc2nc3ccccc3n2C)n1Cc1ccccc1	-105*	-10%	-6%	i	3%
CN(C)c1nc(C#N)nc(N2CCOCC2)n1	-19	-11%	-24%	i	1%
NS(=O)(=O)c1ccc(N/N=C/C=C/c2ccccc2[N+](=O)[O-])cc1	-54*	-20%	43%	?	1%
Cn1cc(CN2CCC(n3nccc3NC(=O)c3ccccc3Cl)CC2)cn1	1	-7%	-3%	i	-4%
CCOC(=O)c1noc2ncnc(N3CCN(c4ccccc4OC)CC3)c12	·	-11%	-19%	i	·
Oc1ccc(Cl)cc1Sc1cc(Cl)ccc1O	-101*	-15%	?	?	·
CCOC(=O)C1=C(Cc2ccc(F)cc2)C(=O)c2ccccc2C1=O	-71*	-22%	?	?	5%
COCCn1c2c([n+](Cc3cnccn3)c1C)C(=O)c1ccccc1C2=O	·	·	0.054µM*	·	·
CN1CCN(c2nc(-c3ccc(Cl)cc3)nc3ccccc23)CC1	-89*	-20%	-21%	·	3%
CN(C)CC1CC/C(=C\c2ccc(O)cc2)C1=O (stereo not drawn)	-113*	-29%	?	·	·
CCNC(=O)C1(C)CCCN(C(=O)c2ccccc2Br)C1 (stereo not drawn)	-1	·	-3%	i	·
COc1ccc(NC(=S)c2ccccc2)cc1	-82*	-21%	44%	?	0%
Nc1nc(NCCCN2CCOCC2)nc(Nc2ccccc2F)c1[N+](=O)[O-]	-57*	-4%	?	i	4%
c1ccc2c(N3CCCC3)nc(-c3ccncc3)nc2c1	-80*	-15%	-20%	i	-1%
O=C(CN(c1ccc(F)cc1)S(=O)(=O)c1ccccc1)NCCSC1CCCCC1	-59*	-20%	-5%	i	-1%
Cc1ccc(S(=O)(=O)CCC(=O)c2cccc([N+](=O)[O-])c2)cc1	-98*	-16%	?	?	0%
O=C1NC[C@@H](CCCCN2C[C@H](Cc3ccc(O)cc3)N(CCc3ccc(O)cc3)C(=O)C2=O)N(CCc2ccccc2)C1=O	4	·	-2%	i	·
COc1ccc2ccccc2c1CNC(C)c1ccccc1 (stereo not drawn)	-55*	9%	·	i	0%
NC(=O)c1ccc(C[C@H](C(=O)O)N2C(=O)c3ccc(C(=O)O)cc3C2=O)cc1	·	·	·	·	-2%
